{"source": "PubChem BioAssay AID720565", "about": "(National Center for Advancing Translational Sciences (NCATS), 2013)", "note": "“And” between values parts separate entries of the source, which are not always exact repeats. Identical values can stand only once. Results filed as inconclusive are left out. The source made the active and inactive calls. Calls follow the shape of the dose curve; as a rule, active = well fitted activation curve with a large enough effect; inconclusive = small, poorly fitted or top-dose-only effect; inactive = no such curve, though single readings can be large or run the other way. Potency is read from the fitted curve at half-maximal effect."}
{"assay": "qHTS for small molecules that induce genotoxicity in ELG1 expressing cells: Confirmatory Assay for Cherry-picked Compounds; also: nearly all actives have a fitted effect of over 35% in size", "settings": "ELG1-luciferase reporter cells, luminescence, 16 h; series mostly up to 46.1 µM", "description": "Cancer cells divide rapidly compared to normal cells in the body. During cell division, cancer cells need to duplicate their genome by DNA replication. The failure of genome duplication leads to cancer cells' death. Therefore, inhibitors of DNA replication could specifically kill cancer cells. Based on this concept, many chemotherapeutic agents were developed and have been used to treat cancer patients. However, there are a limited number of agents available in the clinical setting, and some of those that do exist have low efficacy and severe side effects. Therefore, if we can find the compounds that effectively block DNA replication either by directly damaging DNA or by inhibiting other cellular mechanisms, the options for cancer treatment will be broadened. We developed a quantitative high-throughput ELG1-luciferase reporter gene assay. Since the level of human ELG1 protein is enhanced in response to genetic stresses, increases in luciferase activity can be used to identify compounds that cause genetic stress. The data herein is the result of the confirmation assay against the cherry picked compounds selected from the primary qHTS (AID 504466). Activation is the desired outcome for this assay. NIH Chemical Genomics Center [NCGC] NIH Molecular Libraries Probe Centers Network [MLPCN] MLPCN Grant: MH092164 Assay Provider: Kyungjae Myung, National Human Genome Research Institute, NIH\nFor genotoxicity screening, 2,000 cells/ well (5 uL volume) were dispensed into white, solid-bottom 1536-well plates using a solenoid-based dispenser. Following transfer of 23 nL compound or DMSO vehicle by a pin tool, the plates were incubated 16 hr at 37 C, 5% CO2. Five microliter of ONE-Glo reagent (Promega) was then added to each plate. The assay plates were incubated for 30 min at room temperature followed by quantification of the luciferase activity using the PerkinElmer ViewLux CCD-based plate reader."}
{"smiles": "C(=C\\c1ccc2ccccc2n1)/c1cccnc1", "Potency": "0.25 µM (active)"}
{"smiles": "CCn1c(C)cc(C(=O)COC(=O)c2cccnc2SC)c1C", "Potency": "9.96 µM (active)"}
{"smiles": "CC(=O)c1cc2c(cc1NC(=O)CSc1nc3ccccc3o1)OCO2", "Potency": "inactive"}
{"smiles": "COc1ccc(OCC(=O)Nc2ccc(-c3nc4cc(C)c(C)cc4o3)cc2)cc1", "Potency": "813 nM (active) and 1.12 µM (active)"}
{"smiles": "COc1cccc2c1C(=O)/C(=C\\c1ccc(N(C)C)cc1)C2", "Potency": "3.15 µM (active)"}
{"smiles": "Cc1c(OCc2ccc([N+](=O)[O-])cc2)ccc2c3c(c(=O)oc12)CCC3", "Potency": "2.81 µM (active)"}
{"smiles": "Cc1cc(C(=O)COC(=O)C2=COCCO2)c(C)n1-c1ccccc1", "Potency": "0.25 µM (active)"}
{"smiles": "O=C(Nn1c(SCc2ccc([N+](=O)[O-])cc2)nc2ccccc2c1=O)c1ccc(F)cc1", "Potency": "5 µM (active)"}
{"smiles": "O=C(Nc1ccccn1)c1sc2ccc([N+](=O)[O-])cc2c1Cl", "Potency": "4.99 µM (active)"}
{"smiles": "CN(Cc1ccco1)c1ncnc2ccc(-c3cccc(Cl)c3)cc12", "Potency": "inactive"}
{"smiles": "Cc1ccccc1NC(=O)CSc1nc2ccccc2o1", "Potency": "inactive"}
{"smiles": "COc1ccc(-c2coc3cc(O)cc(O)c3c2=O)cc1", "Potency": "9.96 µM (active)"}
{"smiles": "CC(/C=C/C(=O)NO)=C\\[C@@H](C)C(=O)c1ccc(N(C)C)cc1", "Potency": "0.629 µM (active)"}
{"smiles": "COc1ccc(C2CC(c3c(O)cc(C)oc3=O)=NCCS2)c(OC)c1", "note": "(stereo not given)", "Potency": "11.2 µM (active)"}
{"smiles": "COc1cc(C)c2c(=O)cc(-c3ccccc3)oc2c1", "Potency": "6.28 µM (active)"}
{"smiles": "Clc1ccc(-c2cnnc(-c3ccccn3)n2)cc1", "Potency": "14.1 µM (active)"}
{"smiles": "COc1cc(OC)cc(-c2cc3cc4c(cc3cn2)OCO4)c1", "Potency": "5.6 µM (active)"}
{"smiles": "COc1cccc(/C=C/C(=O)OCC(=O)c2ccccc2)c1OC", "Potency": "3.53 µM (active)"}
{"smiles": "CN(C)c1ccc(-c2cc3ccccc3c(=O)o2)cc1", "Potency": "0.445 µM (active)"}
{"smiles": "CC1CCCCC1NC(=O)CN1C(=O)NC(C)(c2ccc(OC(F)F)cc2)C1=O", "note": "(stereo not given)", "Potency": "inactive"}
{"smiles": "CN(C)N=Nc1ccc(/C=C2\\C=Cc3ccccc32)cc1", "Potency": "3.97 µM (active)"}
{"smiles": "Cn1cccc1C(=O)OCC(=O)Nc1ccc2c(c1)OCCO2", "Potency": "0.706 µM (active)"}
{"smiles": "CCC1CCCCN1CCCNC(=O)c1ccc2nc(N3CCC(C)CC3)sc2c1", "note": "(stereo not given)", "Potency": "0.0706 µM (active)"}
{"smiles": "CC1CCc2nc(-c3cc4ccc(O)cc4oc3=O)sc2C1", "note": "(stereo not given)", "Potency": "1.26 µM (active)"}
{"smiles": "O=c1c(-c2ccc(F)cc2)coc2c3c(ccc12)OCCO3", "Potency": "4.45 µM (active)"}
{"smiles": "O=C(CSc1nnc(-c2csc3c2CCCC3)o1)Nc1ccccc1", "Potency": "575 nM (active) and 561 nM (active)"}
{"smiles": "COc1ccc(S(=O)(=O)N2CCCCC2)cc1NC(=O)c1[nH]c(C)c(C(C)=O)c1C", "Potency": "15.8 µM (active)"}
{"smiles": "NC(=O)C1CCN(c2cc(-c3ccc4c(c3)OCCCO4)ncn2)CC1", "Potency": "9.96 µM (active)"}
{"smiles": "COc1cccc(/C=C/c2cnc3ccccc3n2)c1OC", "Potency": "0.397 µM (active)"}
{"smiles": "CN(C)c1ccc(/C=C/c2ccc3ccccc3[n+]2[O-])cc1", "Potency": "0.0792 µM (active)"}
{"smiles": "O=C1CCN(Cc2ccccc2)C=C1c1ccc2ccccc2c1", "Potency": "14.1 µM (active)"}
{"smiles": "O=C(CSc1nnc(-c2cccc(Cl)c2)o1)Nc1ccc2c(c1)OCCO2", "Potency": "15.8 µM (active)"}
{"smiles": "CN(C)c1ccc(/C=C2\\C=Cc3ccccc32)c(F)c1", "Potency": "1.41 µM (active)"}
{"smiles": "O=C(CSc1nnc(-c2ccc(O)cc2)o1)Nc1ccccc1Br", "Potency": "14.1 µM (active)"}
{"smiles": "Oc1cc(-c2ccc(N3CCCCC3)nc2)cc2cccnc12", "Potency": "25 µM (active)"}
{"smiles": "Cc1ccc(NC(=O)c2ccc(OC(=O)c3cc4ccccc4o3)cc2)cc1", "Potency": "8.89 µM (active)"}
{"smiles": "CN(C)c1ccccc1-c1csc(N2CCC(C(N)=O)CC2)n1", "Potency": "1.99 µM (active)"}
{"smiles": "COc1cc(/C=C(\\C#N)C(=O)Nc2cccc(C(=O)O)c2)ccc1OCc1ccc(F)cc1", "Potency": "28.1 µM (active)"}
{"smiles": "O=C(COc1ccccc1Cl)Nc1ccc(-c2nc3ccccc3s2)cc1", "Potency": "28.1 µM (active)"}
{"smiles": "Oc1ccccc1-c1cc(-c2ccccc2)n[nH]1", "Potency": "2.23 µM (active)"}
